Structures are written as SMILES. The campaign covered roughly 290,000 compounds. About 1,800 (0.62%) were called active. Only a selection was taken, and actives are over-represented in it overall. A number with no mark means an inactive call. Cut-off read from the data, not from the text of the source: active = inhibition above about 50%; inactive = the rest.

Among the data in PubChem BioAssay AID1566 (Sanford-Burnham Center for Chemical Genomics, 2009) are inhibition values, retold here.

A short description of the assay: NOD2 signaling inhibitors, cell-based, luminescence, uHTS, HEK293 (AID 1566). The settings on record: HEK293 NOD2/NF-kB luciferase reporter, at 4 µM, hits give high values.
As for `O=c1c2ccccc2nc(/C=C/c2ccc(O)cc2)n1-c1ccccc1O`, the inhibition was -2.5%. With `Cn1ncnc2c(=O)n(C)c(=O)nc1-2` the figure was 45.4%; with `CCOc1ccc(N=Cc2c(O)n(Cc3ccccc3)c(=S)[nH]c2=O)cc1`, 8.4%.

With `CCCC1COC(Cn2cncn2)(c2ccc(Cl)cc2Cl)O1` (stereo not drawn), the inhibition is 5.9%. With `CC(C(=O)c1ccc(Cl)cc1Cl)n1cncn1` (stereo not drawn) the figure was -37.6%. With `Cc1ccsc1-c1nc(CSCC(=O)N2CCC3(CC2)OCCO3)c(C)o1`, the inhibition was 11.3%. The result for `CC(=O)OC1CC[C@]2(C#N)[C@H]3CC[C@]4(C)[C@H](C5C=CC(=O)O5)CCC4(O)C3CCC2(O)C1` (stereo partly drawn) reads 75% (active); that for `O=C(COc1ccc2ccc(=O)oc2c1)N1C[C@H]2C[C@@H](C1)c1cccc(=O)n1C2`, -2.7%. With `Cc1c(C(=O)Nc2ccccc2)cc(-c2ccccc2)n1CCCN1CCOCC1` the figure was 8.6%; with `Cc1ccc2cccc(OC(=O)N(C)c3ccccc3)c2n1`, 5.1%. With `CCn1nc(-c2cccs2)nc2c(=O)n(C)c(=O)nc1-2` the figure was 72.1% (active). Regarding `CCOc1cccc(=NC2CCCCC2)c2c(C)n(C)c(C)c12`, the inhibition is 27%. With `CC(=O)Nc1cc(C(=O)N2CCC3(CC2)OCCO3)ccc1S(=O)(=O)c1ccc(C)cc1` the figure was 52.9% (active); with `O=c1cc(CN2CCNCC2)nc2sccn12`, 8.2%; with `CC(C)c1oc(=O)cc2c1[C@@H](O)[C@H]1OC(=O)[C@@]3(C)CC[C@@H](O)[C@@]2(C)C13` (stereo partly drawn), 20%. The result for `CC1(c2ccc(Cl)cc2Cl)OCC(Cn2cncn2)O1` (stereo not drawn) reads 60.3% (active); that for `O=C(c1ccc(N2CCCCCC2)c([N+](=O)[O-])c1)N1CCC2(CC1)OCCO2`, 73.2% (active). For `CC(Cc1ccsc1)NCc1cn[nH]c1-c1ccc(F)cc1F` (stereo not drawn), the inhibition is 10.2%. Take `Clc1ccccc1NC1=NCCCS1`: the inhibition was -11.5%. Consider `Cc1nn(Cc2ccccc2Cl)c(C)c1C(=O)NC1CCCc2ccccc21` (stereo not drawn), for which the inhibition was 20.5%. With `COc1ccc(CNCCc2c(C)[nH]c3ccc(OC(F)(F)F)cc23)c(OC)c1` the figure was 57.8% (active); with `C=CCn1c(O)c(C(C)=NC2CC2)c(=O)[nH]c1=O`, 4.6%. On to `O=c1[nH]c(=O)n(CCC2=CCCCC2)c(O)c1/C=N/Nc1cccc2ccccc12`, for which the inhibition is 33.9%. Regarding `O=C(CCNC(=O)N1C[C@H]2C[C@@H](C1)c1cccc(=O)n1C2)Nc1cccc(Cl)c1`, the inhibition was 13.1%. For the molecule `Cc1c(C(=O)N2CCC3(CC2)OCCO3)oc2ccc(S(=O)(=O)N3CCOCC3)cc12`, the inhibition is 9.5%. With `Nc1cc2nc3ccccc3nc2cc1N` the figure was -1.6%. The result for `CC(C)CCOP(N)(=O)Oc1ccccc1` (stereo not drawn) reads -6.2%.

Turning to `COc1ccc(-c2cc(=NCCCCCC(=O)O)c3cc(C)ccc3o2)cc1`, the inhibition was -4.2%. With `C[n+]1c2ccccc2nc2ccc(NCCO)cc21`, the inhibition was 41.7%. With `COc1ccc(-c2nc(CSCC(=O)N3CCC4(CC3)OCCO4)c(C)o2)cc1OC` the figure was -11.2%; with `CC12CC[C@H]3[C@@H](CCC4(O)C[C@H](O)CCC34/C=N/NC(=O)c3ccccc3Cl)C1(O)CCC2C1=CC(=O)OC1` (stereo partly drawn), 25.4%. `O=[N+]([O-])c1ccccc1CN1CC=C(c2ccc(F)cc2)CC1`: the inhibition was -15.5%. Consider `O=C(Nc1ccc(OC(=O)N2CCCCC2)cc1)N1CCOCC1`, for which the inhibition is 62.5% (active).

Turning to `Cc1ccc(N2C(=O)NC(=O)/C(=C\c3ccc([N+](=O)[O-])o3)C2=O)cc1`, the inhibition is 10.6%. The result for `C[C@H]1[C@H](OC(=O)CCC(=O)NCc2ccc(C(=O)O)cc2)O[C@@H]2O[C@@]3(C)CC[C@H]4[C@H](C)CC[C@@H]1C24OO3` reads 26.4%; that for `Cc1oc(-c2cccs2)nc1CSCC(=O)N1CCC2(CC1)OCCO2`, 57.1% (active). In the case of `COc1ccc2[nH]c(C)c(CCNCc3cc(OC)c(OC)c(OC)c3)c2c1`, the inhibition was 6.9%. The result for `NC(=S)c1cn(C2OC(CO)C(O)C2O)c2ncnc(N)c12` (stereo not drawn) reads 69.1% (active).

Consider `CC(C)CNP(=S)(c1ccccc1)C(C)(C)C` (stereo not drawn), for which the inhibition was 10.7%. Regarding `O=C(NCc1cccnc1)Nc1ccc([N+](=O)[O-])cc1`, the inhibition was -1.2%.

As for `CN1CC(C(=O)c2ccc([N+](=O)[O-])cc2)C(c2ccc(Cl)cc2)C1` (stereo not drawn), the inhibition is 16.2%. The result for `CCOc1ccc(-c2cc(C)[n+](CCc3ccc(OC)c(OC)c3)c(-c3ccc(OCC)cc3)c2)cc1` reads 58.6% (active); that for `CCOC(=O)C1=CC(=C2C(=O)N(CC)C(=S)N(CC)C2=O)c2ccccc2O1`, 18.1%; that for `O=C(Nc1cccc(OC(=O)N2CCCCC2)c1)N1CCOCC1`, -0.1%. With `CN(C)C(=O)Oc1ccc2c(c1)O/C(=C\c1ccc(Cl)cc1)C2=O` the figure was -16.2%; with `CCn1c(O)c(C=Nc2ccc(N3CCOCC3)cc2)c(=O)n(CC)c1=S`, 22.7%; with `CC(Cc1ccccc1)NC(=O)Cc1ccc([N+](=O)[O-])cc1` (stereo not drawn), 4.1%. In the case of `O=C(c1cc(C(=O)NCc2ccccc2)c(=O)n(Cc2ccccc2)c1)c1cc(Br)ccc1O`, the inhibition is 2.5%.
